Laboratory results from the supplement of paper PMC10849652.
The full data set covers some 7,900 targets. This sample favours those with a hit. About 0.6% of all pairs of compound and target were hits.

How the values were obtained:
Test in all cases: log2 fold change, soluble protein after heating vs DMSO (PISA); higher = thermal stabilisation; K562 cells, 10 uM, 30 min; active = over 0.2 and 3.5 SD of the protein, either way, in both replicates (recomputed)
IRAK-1-4 Inhibitor I = compound: C1COCCN1CCN2C3=CC=CC=C3N=C2NC(=O)C4=CC(=CC=C4)[N+](=O)[O-] [IRAK-1-4 Inhibitor I]
How it was run: (§1)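 K562 cells at 2×10^6 cells/mL were treated for 30 min with 10 μM compound, and aliquots were heated for 3 min over 48°C-58°C before pooling. Extraction used PBS with 0.5% NP-40 at 4°C, and soluble protein was the supernatant after 21,000xg for 90 min, measured by TMTpro 16plex LC-MS/MS with channel sums equalised. Thermal stability values, relative to control samples and from duplicates, are log2 fold changes.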

ibrutinib = compound: C=CC(=O)N1CCC[C@@H](n2nc(-c3ccc(Oc4ccccc4)cc3)c3c(N)ncnc32)C1 [ibrutinib]
How it was run: as §1

[1] = compound: CC(=O)c1cnc2ccc(-c3cc(Cl)c(O)c(Cl)c3)nc2c1N[C@H]1CC[C@H](CN(C)C)CC1
How it was run: as §1

ralimetinib = compound: CC(C)(C)Cn1c(N)nc2ccc(-c3[nH]c(C(C)(C)C)nc3-c3ccc(F)cc3)nc21 [ralimetinib]
How it was run: as §1

[2] = compound: CC(C)(O)CC(=O)NCCn1ccc2ncnc(Nc3ccc(Oc4cccc(C(F)(F)F)c4)c(Cl)c3)c21
How it was run: as §1

[3] = compound: CC(C)C1=C2N=C(C=C(N2N=C1)NCC3=CC=CC=C3)NCCCCCCN
How it was run: as §1

[4] = compound: CC(C)C[C@@H](C=O)NC(=O)[C@H](CC(C)C)NC(=O)[C@H](CC(C)C)NC(=O)OCc1ccccc1
How it was run: as §1

pinometostat = compound: CC(C)N(C[C@H]1O[C@@H](n2cnc3c(N)ncnc32)[C@H](O)[C@@H]1O)[C@H]1C[C@@H](CCc2nc3cc(C(C)(C)C)ccc3[nH]2)C1 [pinometostat]
How it was run: as §1

[5] = compound: CC1=C(C(CC(=O)N1)C2=CC=C(C=C2)C(F)(F)F)C(=O)NC3=C(C=C4C(=C3)C=NN4)F
How it was run: as §1

[6] = compound: CC1=C(C2=C(C=C1)C(=O)C3=CC=CC=C3N2CCCN)C
How it was run: as §1

Measured: log2 fold change

CHD3 isoform 3 (UniProt Q12873)
inactive: IRAK-1-4 Inhibitor I -0.052 | ibrutinib -0.1 | [1] -0.284 | ralimetinib 0.36 | [2] -0.075 | [3] -0.319 | [4] 0.186 | pinometostat 0.071 | [5] 0.125 | [6] -0.009

CMTR1 (UniProt Q8N1G2)
inactive: IRAK-1-4 Inhibitor I -0.007 | ibrutinib -0.011 | [1] -0.014 | ralimetinib -0.026 | [2] -0.024 | [3] -0.011 | [4] -0.002 | pinometostat -0.029 | [5] -0.007 | [6] 0.169

CHCHD1 (UniProt Q96BP2)
inactive: IRAK-1-4 Inhibitor I -0.071 | ibrutinib 0.119 | [1] -0.009 | ralimetinib -0.117 | [2] 0.026 | [3] -0.027 | [4] 0.037 | pinometostat -0.021 | [5] 0.08 | [6] -0.19

COQ9 (UniProt O75208)
Chain of UniProt O75208 (O75208 whole entry, looked up): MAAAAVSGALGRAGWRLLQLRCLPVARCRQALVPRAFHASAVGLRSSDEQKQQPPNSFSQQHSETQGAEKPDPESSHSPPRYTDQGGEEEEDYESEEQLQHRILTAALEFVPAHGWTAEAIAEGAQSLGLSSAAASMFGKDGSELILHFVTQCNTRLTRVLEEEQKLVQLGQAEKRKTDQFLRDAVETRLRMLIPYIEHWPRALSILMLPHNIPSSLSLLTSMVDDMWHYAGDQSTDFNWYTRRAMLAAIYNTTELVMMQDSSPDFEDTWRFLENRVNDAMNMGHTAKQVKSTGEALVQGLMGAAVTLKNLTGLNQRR
inactive: IRAK-1-4 Inhibitor I 0.005 | ibrutinib 0.03 | [1] -0.007 | ralimetinib -0.055 | [2] 0.085 | [3] -0.092 | [4] -0.024 | pinometostat -0.062 | [5] 0.019 | [6] 0.043

CBS (UniProt P35520)
inactive: IRAK-1-4 Inhibitor I 0.044 | ibrutinib -0.007 | [1] 0.008 | ralimetinib -0.01 | [2] 0.027 | [3] 0.036 | [4] -0.013 | pinometostat -0.048 | [5] 0.034 | [6] 0.001

CCDC9 (UniProt Q9Y3X0)
active: [6] 0.296
inactive: IRAK-1-4 Inhibitor I -0.05 | ibrutinib 0.078 | [1] 0.173 | ralimetinib 0.031 | [2] 0.053 | [3] 0.105 | [4] 0.087 | pinometostat -0.024 | [5] 0.021

CAB39L (UniProt Q9H9S4)
inactive: IRAK-1-4 Inhibitor I 0.018 | ibrutinib 0.001 | [1] -0.126 | ralimetinib 0.057 | [2] -0.152 | [3] -0.024 | [4] 0.032 | pinometostat 0.102 | [6] -0.483

CTBS (UniProt Q01459)
inactive: IRAK-1-4 Inhibitor I 0.073 | ibrutinib 0.067 | [1] -0.082 | ralimetinib -0.035 | [2] 0.018 | [3] -0.151 | [4] -0.028 | pinometostat -0.009 | [5] 0.1 | [6] -0.061

COX6B1 (UniProt P14854)
Chain of UniProt P14854 (P14854 whole entry, looked up): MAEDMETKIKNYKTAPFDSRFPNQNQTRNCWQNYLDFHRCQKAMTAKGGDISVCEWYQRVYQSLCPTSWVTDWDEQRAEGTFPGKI
inactive: IRAK-1-4 Inhibitor I -0.046 | ibrutinib -0.038 | [1] -0.013 | ralimetinib -0.144 | [2] -0.103 | [3] 0.038 | [4] -0.01 | pinometostat 0.017 | [5] 0.045 | [6] 0.103

CBX5 (UniProt P45973)
active: [6] -0.545
inactive: IRAK-1-4 Inhibitor I -0.076 | ibrutinib 0.002 | [1] -0.102 | ralimetinib -0.002 | [2] 0.056 | [3] -0.067 | [4] -0.001 | pinometostat -0.058 | [5] -0.024

CNTN4 (UniProt Q8IWV2)
inactive: IRAK-1-4 Inhibitor I 0.049 | ibrutinib 0.023 | [1] 0.065 | ralimetinib 0.025 | [2] -0.108 | [3] 0.195 | [4] 0.044 | pinometostat -0.027 | [5] -0.014 | [6] 0.137

CCNT1 (UniProt O60563)
Chain of UniProt O60563 (O60563 whole entry, looked up): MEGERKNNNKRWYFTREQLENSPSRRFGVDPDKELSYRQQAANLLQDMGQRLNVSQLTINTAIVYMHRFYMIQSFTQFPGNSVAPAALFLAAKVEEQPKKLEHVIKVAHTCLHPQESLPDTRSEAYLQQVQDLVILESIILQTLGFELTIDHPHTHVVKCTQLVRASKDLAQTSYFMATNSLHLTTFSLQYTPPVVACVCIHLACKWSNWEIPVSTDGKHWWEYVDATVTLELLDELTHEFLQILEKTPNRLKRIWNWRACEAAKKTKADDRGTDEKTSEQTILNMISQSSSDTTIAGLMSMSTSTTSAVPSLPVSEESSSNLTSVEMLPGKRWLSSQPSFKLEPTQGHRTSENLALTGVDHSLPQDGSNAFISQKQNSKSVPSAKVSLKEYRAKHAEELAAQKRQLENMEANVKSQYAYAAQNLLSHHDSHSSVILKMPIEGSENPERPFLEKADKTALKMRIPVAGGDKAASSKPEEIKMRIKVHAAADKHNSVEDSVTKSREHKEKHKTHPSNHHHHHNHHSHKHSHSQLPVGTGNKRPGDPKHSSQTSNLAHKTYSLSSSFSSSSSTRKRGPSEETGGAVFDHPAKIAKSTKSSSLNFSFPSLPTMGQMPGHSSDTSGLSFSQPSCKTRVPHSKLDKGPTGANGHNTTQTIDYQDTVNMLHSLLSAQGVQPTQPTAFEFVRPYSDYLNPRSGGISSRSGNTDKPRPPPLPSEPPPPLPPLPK
inactive: IRAK-1-4 Inhibitor I -0.004 | ibrutinib 0.001 | ralimetinib 0.054 | [2] 0.042 | [4] 0.105 | pinometostat 0.213 | [5] -0.003 | [6] -0.112
active: [1] -0.603 | [3] -0.375

CES2 isoform 4 (UniProt O00748)
Chain of UniProt O00748 (O00748 whole entry, looked up): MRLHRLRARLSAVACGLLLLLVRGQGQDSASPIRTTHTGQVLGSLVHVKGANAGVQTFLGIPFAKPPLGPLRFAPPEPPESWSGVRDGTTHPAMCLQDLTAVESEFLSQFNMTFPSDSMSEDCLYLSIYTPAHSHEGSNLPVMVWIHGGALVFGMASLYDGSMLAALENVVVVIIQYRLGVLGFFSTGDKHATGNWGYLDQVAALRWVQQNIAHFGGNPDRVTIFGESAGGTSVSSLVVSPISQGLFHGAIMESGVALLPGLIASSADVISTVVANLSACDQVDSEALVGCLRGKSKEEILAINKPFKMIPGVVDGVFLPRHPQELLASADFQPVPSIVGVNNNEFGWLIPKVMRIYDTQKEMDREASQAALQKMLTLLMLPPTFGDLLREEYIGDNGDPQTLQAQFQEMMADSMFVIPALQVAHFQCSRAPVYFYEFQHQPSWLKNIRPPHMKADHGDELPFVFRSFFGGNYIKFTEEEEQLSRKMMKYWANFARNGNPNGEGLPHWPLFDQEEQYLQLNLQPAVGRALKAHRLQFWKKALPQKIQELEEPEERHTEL
inactive: IRAK-1-4 Inhibitor I -0.005 | ibrutinib 0.077 | [1] 0.038 | ralimetinib 0.006 | [2] 0.012 | [3] 0.045 | [4] 0.06 | pinometostat -0.02 | [5] -0.128 | [6] 0

COX5B (UniProt P10606)
Chain of UniProt P10606 (P10606 whole entry, looked up): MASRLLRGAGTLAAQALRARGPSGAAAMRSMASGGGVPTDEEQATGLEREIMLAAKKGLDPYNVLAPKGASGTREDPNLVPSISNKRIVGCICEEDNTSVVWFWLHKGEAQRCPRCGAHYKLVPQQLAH
inactive: IRAK-1-4 Inhibitor I 0.008 | ibrutinib -0.012 | [1] -0.079 | ralimetinib 0 | [2] 0.106 | [4] -0.082 | pinometostat -0.071 | [5] 0.003 | [6] 0.204
active: [3] 0.428

CASC3 (UniProt O15234)
inactive: IRAK-1-4 Inhibitor I -0.014 | ibrutinib 0.1 | ralimetinib 0.07 | [2] -0.023 | [3] 0.411 | [4] -0.036 | pinometostat -0.005 | [5] 0.012 | [6] 0.206
active: [1] 0.582

C9orf72 (UniProt Q96LT7)
inactive: IRAK-1-4 Inhibitor I 0.016 | ibrutinib 0.022 | [1] -0.001 | ralimetinib 0.035 | [2] -0.051 | [3] 0.029 | [4] -0.019 | pinometostat 0.135 | [5] -0.095 | [6] 0.048

CCNH (UniProt P51946)
inactive: IRAK-1-4 Inhibitor I -0.01 | ibrutinib -0.04 | ralimetinib -0.04 | [2] -0.009 | [3] 0.084 | [4] -0.053 | pinometostat 0.022 | [5] 0.045 | [6] -0.01
active: [1] -0.24

CAMKK2 (UniProt Q96RR4)
inactive: IRAK-1-4 Inhibitor I -0.05 | ibrutinib -0.069 | [1] 0.131 | ralimetinib -0.117 | [2] 0.002 | [3] 0.069 | [4] -0.052 | pinometostat 0.142 | [5] 0.039 | [6] -0.025

CETN2 (UniProt P41208)
inactive: IRAK-1-4 Inhibitor I -0.067 | ibrutinib 0.006 | [1] -0.019 | ralimetinib -0.012 | [2] 0.074 | [3] 0.17 | [4] 0.043 | pinometostat 0.011 | [5] 0.075 | [6] -0.045

CFAP36 isoform 2 (UniProt Q96G28)
Chain of UniProt Q96G28 (Q96G28 whole entry, looked up): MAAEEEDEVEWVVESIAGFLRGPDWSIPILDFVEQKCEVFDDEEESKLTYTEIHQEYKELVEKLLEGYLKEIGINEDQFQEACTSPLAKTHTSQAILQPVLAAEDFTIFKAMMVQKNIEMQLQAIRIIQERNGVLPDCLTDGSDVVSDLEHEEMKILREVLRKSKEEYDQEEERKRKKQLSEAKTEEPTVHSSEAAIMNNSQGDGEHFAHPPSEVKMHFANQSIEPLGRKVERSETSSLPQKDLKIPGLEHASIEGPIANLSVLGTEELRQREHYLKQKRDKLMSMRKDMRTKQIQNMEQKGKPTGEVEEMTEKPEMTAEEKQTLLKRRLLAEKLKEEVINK
inactive: IRAK-1-4 Inhibitor I -0.183 | ibrutinib -0.022 | [1] 0.001 | ralimetinib 0.053 | [2] -0.012 | [3] -0.09 | [4] 0.065 | pinometostat 0.024 | [6] 0.103

COX5A (UniProt P20674)
Chain of UniProt P20674 (P20674 whole entry, looked up): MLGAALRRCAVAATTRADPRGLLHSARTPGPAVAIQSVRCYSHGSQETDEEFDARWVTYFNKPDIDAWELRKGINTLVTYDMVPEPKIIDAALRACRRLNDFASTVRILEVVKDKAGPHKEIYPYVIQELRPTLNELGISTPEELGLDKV
inactive: IRAK-1-4 Inhibitor I 0.041 | ibrutinib 0.008 | [1] -0.09 | ralimetinib -0.053 | [2] -0.103 | [3] 0.058 | [4] -0.069 | pinometostat -0.042 | [5] 0.041 | [6] 0.122

CAMSAP1 isoform 3 (UniProt Q5T5Y3)
inactive: IRAK-1-4 Inhibitor I -0.076 | ibrutinib -0.069 | [1] -0.29 | ralimetinib -0.031 | [2] -0.062 | [3] -0.078 | [4] 0.031 | pinometostat 0.121 | [5] -0.056 | [6] 0.108

CASP2 (UniProt P42575)
inactive: IRAK-1-4 Inhibitor I 0.017 | ibrutinib 0.027 | [1] 0 | ralimetinib -0.074 | [2] -0.073 | [3] -0.082 | [4] 0.072 | pinometostat -0.013 | [5] -0.016 | [6] 0.091

CREB3L2 (UniProt Q70SY1)
inactive: IRAK-1-4 Inhibitor I 0.055 | ibrutinib 0.168 | [1] -0.108 | ralimetinib -0.01 | [2] -0.08 | [3] 0.322 | [4] 0.607 | pinometostat -0.193 | [5] -0.058 | [6] 0.074

CLSPN (UniProt Q9HAW4)
Chain of UniProt Q9HAW4 (Q9HAW4 whole entry, looked up): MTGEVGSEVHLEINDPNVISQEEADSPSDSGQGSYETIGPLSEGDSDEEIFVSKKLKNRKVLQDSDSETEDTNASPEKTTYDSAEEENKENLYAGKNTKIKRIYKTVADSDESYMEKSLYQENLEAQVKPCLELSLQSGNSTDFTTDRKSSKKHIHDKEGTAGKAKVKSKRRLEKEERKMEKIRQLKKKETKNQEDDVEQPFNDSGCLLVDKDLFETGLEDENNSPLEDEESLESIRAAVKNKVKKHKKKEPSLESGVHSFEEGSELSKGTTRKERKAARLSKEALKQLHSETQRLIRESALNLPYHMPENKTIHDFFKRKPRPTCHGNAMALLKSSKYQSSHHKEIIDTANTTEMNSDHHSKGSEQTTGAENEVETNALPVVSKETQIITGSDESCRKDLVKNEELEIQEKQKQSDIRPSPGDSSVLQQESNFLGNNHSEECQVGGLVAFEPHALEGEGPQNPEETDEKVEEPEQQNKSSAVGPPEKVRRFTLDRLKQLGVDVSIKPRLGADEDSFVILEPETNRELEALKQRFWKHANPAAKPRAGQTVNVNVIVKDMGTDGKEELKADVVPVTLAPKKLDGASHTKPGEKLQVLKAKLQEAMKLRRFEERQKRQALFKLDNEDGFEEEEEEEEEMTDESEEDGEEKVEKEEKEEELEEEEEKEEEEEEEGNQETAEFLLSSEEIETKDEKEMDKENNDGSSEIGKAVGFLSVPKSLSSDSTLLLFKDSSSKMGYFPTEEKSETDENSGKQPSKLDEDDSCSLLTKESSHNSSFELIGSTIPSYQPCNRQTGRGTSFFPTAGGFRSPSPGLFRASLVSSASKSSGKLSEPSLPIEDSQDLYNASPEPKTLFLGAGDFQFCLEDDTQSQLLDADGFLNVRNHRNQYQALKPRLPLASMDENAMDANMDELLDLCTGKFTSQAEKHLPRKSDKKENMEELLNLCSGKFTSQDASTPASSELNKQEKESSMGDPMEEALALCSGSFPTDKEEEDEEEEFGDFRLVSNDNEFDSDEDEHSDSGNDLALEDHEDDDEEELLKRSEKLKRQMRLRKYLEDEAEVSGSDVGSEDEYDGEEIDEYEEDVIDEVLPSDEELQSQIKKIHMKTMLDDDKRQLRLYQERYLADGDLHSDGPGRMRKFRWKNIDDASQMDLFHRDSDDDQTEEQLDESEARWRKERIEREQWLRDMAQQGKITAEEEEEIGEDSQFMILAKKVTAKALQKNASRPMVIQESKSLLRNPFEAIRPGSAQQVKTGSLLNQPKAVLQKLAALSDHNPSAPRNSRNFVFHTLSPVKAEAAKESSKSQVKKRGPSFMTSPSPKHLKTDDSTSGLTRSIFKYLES
inactive: IRAK-1-4 Inhibitor I 0.028 | [1] -0.04 | ralimetinib -0.033 | [2] 0.038 | [3] -0.062 | [4] 0.124 | pinometostat -0.018 | [5] 0.009
active: [6] -0.541

COX7B (UniProt P24311)
inactive: IRAK-1-4 Inhibitor I 0.045 | ibrutinib 0.074 | [1] 0.034 | [2] -0.011 | [3] 0.112 | pinometostat -0.139 | [5] -0.011 | [6] 0.266

CLCN7 (UniProt P51798)
Chain of UniProt P51798 (P51798 whole entry, looked up): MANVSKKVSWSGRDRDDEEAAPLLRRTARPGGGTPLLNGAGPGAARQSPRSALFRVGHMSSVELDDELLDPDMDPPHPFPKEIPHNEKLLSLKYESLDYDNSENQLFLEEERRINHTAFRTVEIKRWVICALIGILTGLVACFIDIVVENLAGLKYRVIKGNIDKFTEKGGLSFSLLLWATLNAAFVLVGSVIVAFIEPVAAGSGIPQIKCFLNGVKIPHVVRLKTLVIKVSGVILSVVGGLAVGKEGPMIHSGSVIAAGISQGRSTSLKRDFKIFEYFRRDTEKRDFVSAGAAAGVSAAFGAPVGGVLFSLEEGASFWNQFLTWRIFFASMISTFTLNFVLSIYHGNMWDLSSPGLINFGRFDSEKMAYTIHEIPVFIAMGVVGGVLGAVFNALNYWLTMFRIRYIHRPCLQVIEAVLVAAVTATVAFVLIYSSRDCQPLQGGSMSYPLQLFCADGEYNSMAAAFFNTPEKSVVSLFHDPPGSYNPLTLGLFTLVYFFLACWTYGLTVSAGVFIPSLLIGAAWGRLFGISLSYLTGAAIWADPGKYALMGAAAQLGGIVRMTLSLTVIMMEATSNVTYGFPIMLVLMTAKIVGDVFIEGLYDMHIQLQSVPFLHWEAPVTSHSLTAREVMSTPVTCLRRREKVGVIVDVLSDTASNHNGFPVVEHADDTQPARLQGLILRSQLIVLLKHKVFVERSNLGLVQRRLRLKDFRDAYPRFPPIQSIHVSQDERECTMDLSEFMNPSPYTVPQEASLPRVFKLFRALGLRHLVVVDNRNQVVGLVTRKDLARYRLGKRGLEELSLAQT
active: [3] -0.91
inactive: IRAK-1-4 Inhibitor I -0.01 | [1] -0.005 | ralimetinib -0.055 | [2] -0.08 | [4] 0 | pinometostat -0.051 | [5] 0.04 | [6] -0.092

C6orf120 (UniProt Q7Z4R8)
inactive: IRAK-1-4 Inhibitor I 0.116 | ibrutinib -0.003 | ralimetinib 0.015 | [3] -0.19 | [4] -0.003 | pinometostat -0.023 | [5] 0.062 | [6] 0.002

CDK17 isoform 2 (UniProt Q00537)
inactive: IRAK-1-4 Inhibitor I 0.101 | ibrutinib 0.003 | [1] 0.258 | [2] -0.069 | [3] 0.078 | pinometostat 0.037

CLPTM1L (UniProt Q96KA5)
Chain of UniProt Q96KA5 (Q96KA5 whole entry, looked up): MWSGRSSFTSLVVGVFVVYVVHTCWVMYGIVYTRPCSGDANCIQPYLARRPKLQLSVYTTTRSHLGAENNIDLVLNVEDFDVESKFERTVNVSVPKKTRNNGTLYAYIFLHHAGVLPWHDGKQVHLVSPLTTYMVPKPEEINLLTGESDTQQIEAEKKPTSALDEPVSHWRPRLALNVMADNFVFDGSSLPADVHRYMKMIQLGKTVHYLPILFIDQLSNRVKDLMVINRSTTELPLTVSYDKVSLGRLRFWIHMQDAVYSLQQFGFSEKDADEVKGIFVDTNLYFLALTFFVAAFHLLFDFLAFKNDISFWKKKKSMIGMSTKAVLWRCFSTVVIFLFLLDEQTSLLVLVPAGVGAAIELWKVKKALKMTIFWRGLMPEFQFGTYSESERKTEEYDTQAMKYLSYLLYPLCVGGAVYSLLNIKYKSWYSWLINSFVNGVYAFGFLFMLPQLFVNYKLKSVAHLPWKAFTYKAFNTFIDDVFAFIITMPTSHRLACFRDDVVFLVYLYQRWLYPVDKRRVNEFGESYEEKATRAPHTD
active: [3] -0.281
inactive: IRAK-1-4 Inhibitor I 0.051 | [1] -0.033 | ralimetinib -0.05 | [2] -0.069 | [4] 0.006 | pinometostat 0.023 | [5] 0.042 | [6] 0.033
